This passage reports growth results from PubChem BioAssay (NCI).

About 83,000 compounds went through this panel and 20% of them were active in at least one assay; those are over-represented in the sample as a whole.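 Percent growth is the endpoint: 0 to 100 indicates growth inhibition (40 means 60% inhibition), 0 means no net growth, and negative values indicate cell death.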 A number with no mark means an inactive call. The calls were made as follows: active = growth percent below 10; inactive = the rest.

This experiment has as its system SF-268 CNS. Description: NCI-60 one-dose screen, 48 h (100 = growth as untreated, 0 = no growth, -100 = all killed). The note with it: 10 µM unless noted.
In the case of `CCOC(=O)c1ccc(N(CCC(=O)O)C(C)=O)cc1`, the growth is 119%.
As to `Nc1c(C(=O)Nc2cccc(Cl)c2)sc2ncc(Br)cc12`, the growth is 64.1%.
With `CSC(=S)N/N=C(\C)c1ccccn1`, the growth was 17.3%.
To `CC(=O)O[C@H]1[C@H](CC#CC#CC[C@@H]2C[C@]3(C)[C@H]4CC=C5[C@H]6[C@@H](C)[C@H](C)CC[C@]6(C(=O)NCCCCCCCCN)CC[C@@]5(C)[C@]4(C)CC[C@H]3C(C)(C)[C@H]2OC(C)=O)C[C@]2(C)[C@H]3CC=C4[C@H]5[C@@H](C)[C@H](C)CC[C@]5(C(=O)NCCCCCCCCN)CC[C@@]4(C)[C@]3(C)CC[C@H]2C1(C)C` belongs 102%; to `CC(C)COC(=O)NC(C)(C)C`, 109%; to `CCC(=O)NC(O)C(Cl)(Cl)C(C)Cl` (stereo not drawn), 109%.
To `C#CCNC(=S)N/N=C(\C)c1ccccn1` belongs 14.7%; to `COc1ccc(-c2nnc(SCC(=O)Nc3ccc(C(=O)/C=C/c4ccc(Cl)cc4)cc3)n2-c2ccccc2)cc1`, 91%; to `CC1CCN(Cc2ccc(NC(=O)c3cc4ccc5cccnc5c4[nH]3)cc2)CC1`, 37.4%.
As to `CC(C)N1CCN(c2ccncc2S(=O)(=O)N2CCN(C)CC2)CC1`, the growth was 107%.
On to `O=C(/C=C/c1ccccc1)n1c(-c2ccccc2)nc2ccccc21`, for which the growth is 110%.
To `COC1CC(N)C2OC(c3ccccc3)OCC2O1` (stereo not drawn) belongs 108%; to `COc1cccc(NC(=O)[C@H](C(C)C)n2c(=O)[nH]c3ccccc3c2=O)c1`, 111%.
